Among the data in PubChem BioAssay are composite z-score, z-score and composite Z-score values, retold here.

Molecules are shown by their SMILES. Activity calls are given as the source filed them.

The subject of assay [1] is Human papillomavirus type 1a protein E7 (residues 44-93). In words: HPV1a E7 fragment binders on microarrays, primary screen, biochemical, small-molecule microarray, residues 44-93, 635 nm fluorescence (AID 1108).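 Note: E7 fragment applied at 1 µg/mL in TBST for 1 h at 4 C; score combines spot fluorescence with its signal to noise ratio.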 Conditions: small-molecule microarray binding, fluorescence 635 nm; higher = more signal.
Assay [2] in a line: modulators of HCV replicon luciferase signal, primary screen, HCV replication inhibitor project, Huh7 cells, luciferase reporter (AID 1109).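 Note: huh7 hepatoma cells harbouring a luciferase neomycin HCV replicon reporter; luciferase luminescence as measure of HCV replicon replication; test concentration not given here.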 To be noted: 48 h, higher = more signal. For orientation: In antiviral work, replicon cells carry a viral genome segment that copies itself.
Assay [3] has as its target Left-right determination factor 2 (Homo sapiens) (UniProt O00292). The experiment in a line: LEFTY2 binders on small-molecule microarrays, primary screen, biochemical, small-molecule microarray, 635 nm fluorescence scan (AID 1110). To be noted: LEFTY2 binding, higher = more signal.
In assay [4] the target is Calmodulin-1 (Homo sapiens) (UniProt P0DP23). In words: CALM1 binders on microarrays, EGTA buffer, profiling panel, biochemical, small-molecule microarray, Cy5-labelled CALM1 (AID 1111).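 Note: labelled calmodulin applied in Tris saline Tween buffer holding calcium plus EGTA and DTT.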 Conditions: Cy5-CALM1 binding fluorescence, higher = more signal.
The target is the same in assay [5]. In words: calcium-bound CALM1 binders on microarrays, profiling panel, artefact control for SMM control-protein annotation, biochemical, small-molecule microarray, Cy5-labelled CALM1, plus calcium (AID 1112).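 Note: score merges spot fluorescence with signal to noise from triplicate slides.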 Conditions: Cy5-CALM1 binding fluorescence, higher = more signal.
Assay [6] is described as follows: small-molecule microarray binders of probe aWnt5a, primary screen, biochemical, biotinylated probe, 635/667 nm fluorescence (AID 1113).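 Note: score merges 667 nm fluorescence intensity with signal-to-noise per printed feature.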 Conditions: higher = more signal.
A short description of assay [7]: small-molecule microarray binders of probe aShh, primary screen, biochemical, biotinylated probe, 635/667 nm fluorescence (AID 1114).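 Note: probe is biotin-labelled aShh protein from a stem cell growth factor screen; measures binding of labelled protein to compounds printed on the slide; score merges feature fluorescence at 667 nm with signal-to-noise.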 To be noted: higher = more signal.
The nature of assay [8]: small-molecule microarray binders of probe aNog, primary screen, biochemical, biotinylated probe, 635/667 nm fluorescence (AID 1115).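 Note: probe is biotinylated aNog protein used at 0.15 µg/mL for 1 h at 4 C; z-score combines 667 nm fluorescence of each spot with its signal to noise.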 To be noted: higher = more signal.
The target of assay [9] is Torsin-1A-interacting protein 1 (Homo sapiens) (UniProt Q5JTV8). In words: LAP1 binders from COS7 cell lysate, primary screen, small-molecule microarray, 635/667 nm fluorescence (AID 1116). Conditions: COS7-hLAP1 lysate binding, 635 nm fluorescence, higher = more signal.
Torsin-1A-interacting protein 1 (Homo sapiens), sequence (Q5JTV8 whole entry, looked up): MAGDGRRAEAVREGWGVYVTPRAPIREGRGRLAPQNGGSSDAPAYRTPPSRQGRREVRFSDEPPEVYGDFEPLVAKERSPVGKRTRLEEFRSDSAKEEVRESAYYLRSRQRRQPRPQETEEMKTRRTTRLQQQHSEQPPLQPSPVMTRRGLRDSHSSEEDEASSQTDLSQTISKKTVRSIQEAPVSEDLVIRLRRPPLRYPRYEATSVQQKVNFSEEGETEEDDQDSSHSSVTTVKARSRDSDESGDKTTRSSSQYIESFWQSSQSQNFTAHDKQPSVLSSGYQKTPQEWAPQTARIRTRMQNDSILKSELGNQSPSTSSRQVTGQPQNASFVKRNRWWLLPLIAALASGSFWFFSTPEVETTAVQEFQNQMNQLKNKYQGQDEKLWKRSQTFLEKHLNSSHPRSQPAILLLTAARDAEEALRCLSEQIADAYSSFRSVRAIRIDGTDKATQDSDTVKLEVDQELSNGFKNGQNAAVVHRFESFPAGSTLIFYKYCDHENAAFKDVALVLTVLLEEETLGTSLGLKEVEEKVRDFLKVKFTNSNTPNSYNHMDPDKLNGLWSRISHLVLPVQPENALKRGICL
The target in assay [10] is Alpha-bungarotoxin (Bungarus multicinctus) (UniProt P60615). In words: alpha-bungarotoxin binders on microarray, profiling panel, artefact control for SMM control protein annotation, biochemical, small-molecule microarray, Alexa647 label, 635/667 nm fluorescence (AID 1117). To be noted: alpha-BTX-A647 binding fluorescence, higher = more signal.
Alpha-bungarotoxin (Bungarus multicinctus), sequence (P60615 whole entry, looked up): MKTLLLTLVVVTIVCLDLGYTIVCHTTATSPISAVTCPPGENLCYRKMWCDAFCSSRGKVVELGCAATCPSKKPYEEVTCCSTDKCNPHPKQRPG
In assay [11] the target is Albumin (Bos taurus) (UniProt P02769). In words: bovine serum albumin binders on microarray, profiling panel, artefact control for SMM control protein annotation, biochemical, small-molecule microarray, Alexa647 label, 635/667 nm fluorescence (AID 1118).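 Note: score merges 667 nm emission intensity and signal-to-noise per printed compound spot.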 To be noted: BSA-A647 binding, fluorescence 635 nm, higher = more signal.
Albumin (Bos taurus), sequence (P02769 whole entry, looked up): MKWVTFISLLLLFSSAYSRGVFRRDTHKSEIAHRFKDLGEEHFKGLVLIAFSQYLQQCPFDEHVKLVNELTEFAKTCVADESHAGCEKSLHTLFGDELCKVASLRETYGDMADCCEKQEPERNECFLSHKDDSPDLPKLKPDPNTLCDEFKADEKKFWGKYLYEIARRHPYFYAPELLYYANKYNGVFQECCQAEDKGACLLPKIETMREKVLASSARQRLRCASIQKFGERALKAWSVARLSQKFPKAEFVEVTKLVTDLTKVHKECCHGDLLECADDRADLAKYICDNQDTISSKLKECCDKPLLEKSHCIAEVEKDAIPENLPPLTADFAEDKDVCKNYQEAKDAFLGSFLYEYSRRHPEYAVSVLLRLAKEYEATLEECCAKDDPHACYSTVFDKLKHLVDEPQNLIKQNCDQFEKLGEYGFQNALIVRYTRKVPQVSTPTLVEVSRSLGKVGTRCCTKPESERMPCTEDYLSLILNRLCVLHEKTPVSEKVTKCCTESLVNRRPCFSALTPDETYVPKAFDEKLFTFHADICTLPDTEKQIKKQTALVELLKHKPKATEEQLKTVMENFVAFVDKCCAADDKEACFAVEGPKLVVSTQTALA
Assay [12] in a line: small-molecule microarray binders of probe aXIP, primary screen, biochemical, NeuroSMM set, 635/667 nm fluorescence (AID 1119).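 Note: probe is the protein aXip251-270 applied at 1 µg/mL to compound-printed slides; binding of probe to printed compounds measured as 667 nm fluorescence plus signal to noise.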 To be noted: higher = more signal, called active from +8 up or from −8 down.
Assay [13] is described as follows: small-molecule binders of probe aNOTCH3, primary screen, biochemical, small-molecule microarray, 635/667 nm fluorescence (AID 1120).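 Note: probe is a biotin-tagged antibody raised against NOTCH3 rather than NOTCH3 protein; score merges spot fluorescence near 667 nm with spot signal to noise.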 Conditions: higher = more signal.
Assay [14] can be described thus: small-molecule binders of probe aNOTCH2, primary screen, biochemical, small-molecule microarray, 635/667 nm fluorescence (AID 1121).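 Note: score merges feature fluorescence read at 667 nm with its signal to noise.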 Conditions: higher = more signal.
Assay [15] has as its target Carbonic anhydrase 2 (Homo sapiens) (UniProt P00918). In words: CAII small-molecule binders, profiling panel, biochemical, small-molecule microarray, Alexa647-labelled CAII (AID 1122). Conditions: CAII-A647 binding fluorescence, higher = more signal.
Assay [16] in a line: COS7 lysate on small-molecule microarray, probe aHis, 635 nm (AID 1123).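 Note: z-score combines 667nm fluorescence intensity with signal-to-noise per printed compound spot.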 Conditions: COS7 cell lysate, fluorescence, higher = more signal.
The nature of assay [17]: compound binding in COS7 lysate, probe aLAP1, primary screen, cell lysate, small-molecule microarray (AID 1124).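 Note: lysate comes from COS7 cells expressing LAP1 and is applied at 0.3 µg/mL; score merges spot fluorescence near 667 nm with signal-to-noise over triplicate slides.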 Conditions: probe aLAP1, fluorescence, higher = more signal.
Assay [18] relates to Sam68 (KHDRBS1). The experiment in a line: Sam68 small-molecule binders, primary screen, biochemical, small-molecule microarray, 635 nm fluorescence (AID 1125).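 Note: score merges 667 nm channel intensity with signal to noise over triplicate slides.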 Conditions: small-molecule microarray binding, higher = more signal.
Assay [19] has as its system Chordin-like protein 2 (CHRDL2). The experiment in a line: CHRDL2 small-molecule binders, primary screen, biochemical, small-molecule microarray, 635 nm fluorescence (AID 1126).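 Note: printed compound slides probed with Chrdl2 protein at 4 µg/mL for 1 h at 4 C; score merges 667 nm emission intensity with signal to noise over three replicate slides.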 Conditions: small-molecule microarray binding, fluorescence 635 nm; higher = more signal.
Assay [20] deals with Concanavalin-A (Canavalia ensiformis) (UniProt P02866). The experiment in a line: ConA small-molecule binders, primary screen, artefact control for SMM control protein annotation, biochemical, small-molecule microarray, Alexa647 label, 635 nm (AID 1127).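 Note: z combines 667 nm emission intensity with signal-to-noise across three replicate slides.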 To be noted: ConA-A647 binding fluorescence, higher = more signal.
Concanavalin-A (Canavalia ensiformis), sequence (P02866 whole entry, looked up): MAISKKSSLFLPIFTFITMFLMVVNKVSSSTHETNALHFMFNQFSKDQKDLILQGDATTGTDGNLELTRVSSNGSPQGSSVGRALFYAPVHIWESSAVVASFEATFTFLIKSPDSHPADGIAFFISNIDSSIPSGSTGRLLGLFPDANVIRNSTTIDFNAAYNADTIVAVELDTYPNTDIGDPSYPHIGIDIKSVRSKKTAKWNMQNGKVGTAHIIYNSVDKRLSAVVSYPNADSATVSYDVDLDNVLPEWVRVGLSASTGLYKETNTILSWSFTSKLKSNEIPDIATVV

Left-right determination factor 2 (Homo sapiens), sequence (O00292 whole entry, looked up): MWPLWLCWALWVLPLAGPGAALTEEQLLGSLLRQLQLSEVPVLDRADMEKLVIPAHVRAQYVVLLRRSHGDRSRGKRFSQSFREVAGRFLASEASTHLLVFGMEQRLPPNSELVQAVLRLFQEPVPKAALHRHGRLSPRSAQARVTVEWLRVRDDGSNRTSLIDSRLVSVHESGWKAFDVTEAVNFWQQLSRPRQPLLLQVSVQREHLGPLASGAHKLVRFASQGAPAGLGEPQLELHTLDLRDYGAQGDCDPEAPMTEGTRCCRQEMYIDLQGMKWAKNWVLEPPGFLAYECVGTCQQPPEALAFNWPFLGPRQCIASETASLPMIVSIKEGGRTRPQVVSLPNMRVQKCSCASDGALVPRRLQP

`C=C(CCCC)C(=O)CC[C@@H](OC(=O)c1cccnc1)c1ccc(OCCO)cc1`: the composite z-score in assay [1] is 0.849; in [3], 0.249; in assay [4], -0.588; in assay [5], -0.684; in assay [6], -0.0161; in [7], -0.243. Besides, the composite z-score is -0.374 in assay [8]; 0.903 in assay [9]; 0.172 in assay [10]; -0.409 in assay [11]; -0.0144 in [13]; -0.0357 in assay [14]. Also, the composite z-score in assay [15] was found to be 0.718; in assay [16], 0.719; in [17], 0.488; in [18] it was 0.947; in [19], 0.894; in assay [20], 0.239. Moreover, the z-score in [2] is -2.35. Also, the composite Z-score in [12] is 0.97 (inactive).

Turning to `CO[C@H]1O[C@H](CO)[C@@H](OC(=O)c2ccc(Br)cc2)[C@@H]2OC(=O)[C@H](Cc3ccccc3)C/C=C/C[C@@H](Cc3ccccc3)C(=O)O[C@@H]12`, the composite z-score in assay [1] is 0.79; in [3] it was 0.109; in [4] it was 0.575; in assay [5] it was -0.662; in assay [6], -0.275; in assay [7], -0.23. Also, the composite z-score was -0.542 in assay [8]; 0.706 in assay [9]; 0.142 in assay [10]; 0.776 in assay [11]; 0.0971 in [13]; -0.15 in assay [14]. Besides, the composite z-score in [15] is 0.704; in assay [16], 0.186; in assay [17] it was 1.07; in assay [18], -0.148; in [19], 0.136; in assay [20], 0.599. This compound also yielded a z-score in assay [2] of -3.01. In [12], the composite Z-score is 0.726 (inactive).

For the compound `O=C1C2C=CC(C(O)c3cc(C(F)(F)F)cc(C(F)(F)F)c3)N(Nc3ccccc3F)C2C(=O)N1c1ccccc1` (stereo not given), the composite z-score in assay [1] is 0.962; in assay [3], -0.327; in assay [4], 0.896; in assay [5], 0.681; in [6], -0.043; in [7], 0.957. Besides, the composite z-score in assay [8] is 1.97; in assay [9], 0.985; in assay [10], 0.383; in assay [11] it was 1.01; in [13] it was 0.114; in [14], -0.0005. Further, the composite z-score in assay [15] is 0.752; in assay [16], 2.86; in [17], 1.06; in [18] it was 1.01; in assay [19], -0.217; in assay [20] it was 0.443. Moreover, the z-score in assay [2] is -2.74. The composite Z-score in [12] was -0.147 (inactive).

In the case of `CCOC(=O)C[C@H]1[C@H](OC(=O)c2ccccc2-c2ccccc2)[C@@H](NC(=O)c2ccc3ccccc3n2)c2cc(OCCCO)ccc2N1C(=O)c1ccccc1`, the composite z-score in assay [1] is 1.29; in [3], 0.487; in assay [4], -0.0187; in assay [5], -0.457; in assay [6], -0.0519; in [7], -0.248. The composite z-score was -0.347 in [8]; 0.291 in assay [9]; 0.414 in assay [10]; -0.321 in assay [11]; 0.038 in assay [13]; -0.14 in assay [14]. For the same compound, the composite z-score is 0.286 in [15]; 0.824 in [16]; -0.0982 in [17]; 1.33 in assay [18]; 0.374 in assay [19]; 0.37 in assay [20]. The compound also gave a z-score in assay [2] of -1.7. In addition, the composite Z-score in assay [12] is 0.311 (inactive).

Consider `CC(C)(C)OC(=O)CC[C@]1(C(=O)N2CCCCC2)COC(c2ccc(OCCCO)cc2)=N1`, for which the composite z-score is 1.45 in assay [1]; 0.393 in assay [3]; 1.4 in assay [4]; -0.257 in [5]; 0.0775 in assay [6]; 0.385 in [7]. Also, the composite z-score is -0.614 in [8]; 1.36 in [9]; 0.302 in assay [10]; 0.939 in assay [11]; 0.286 in [13]; 0.0341 in assay [14]. In addition, the composite z-score in [15] was 0.862; in assay [16], 2.68; in assay [17] it was 1.05; in assay [18], 1.14; in assay [19], -0.538; in [20], 1.11. Also, the z-score in assay [2] was -0.523. The composite Z-score in assay [12] was 1.28 (inactive).
